Reference: PubChem BioAssay (NCI)
About 83,000 compounds went through this panel and 20% of them were active in at least one assay; those are over-represented in the sample as a whole.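 Percent growth is the endpoint: 0 to 100 indicates growth inhibition (40 means 60% inhibition), 0 means no net growth, and negative values indicate cell death.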 Unmarked numbers belong to inactive results. Active and inactive are the calls of the source. Rule for the calls: active = growth percent below 10; inactive = the rest.

Experiments:
Assay in all cases: NCI-60 one-dose screen, 48 h (100 = growth as untreated, 0 = no growth, -100 = all killed)
Details in all cases: 10 µM unless noted
NCI-H23 lung = system: NCI-H23 lung
NCI-H226 lung = system: NCI-H226 lung
HOP-62 NSCLC = system: HOP-62 NSCLC
NCI-H460 lung = system: NCI-H460 lung
NCI-H522 lung = system: NCI-H522 lung
A549/ATCC NSCLC = system: A549/ATCC NSCLC
786-0 renal = system: 786-0 renal
COLO 205 colon = system: COLO 205 colon
HOP-92 NSCLC = system: HOP-92 NSCLC

Compound	growth (NCI-H23 lung)	growth (NCI-H226 lung)	growth (HOP-62 NSCLC)	growth (NCI-H460 lung)	growth (NCI-H522 lung)	growth (A549/ATCC NSCLC)	growth (786-0 renal) [%]	growth (COLO 205 colon)	growth (HOP-92 NSCLC)
CCCCCc1ccc(S(=O)(=O)Nc2cc(-c3csc(N)n3)ccc2OC)cc1	88.7%	80%	108%	99.5%	84.9%	88%	99.1	117%	–
CCc1nnc(NC(=O)c2cc(-c3ccc(Cl)cc3Cl)oc2C)s1	85.7%	85.6%	96%	53.9%	79.4%	77.1%	95.9	105%	92%
Clc1ccc(CSc2nnc(-c3ccc(Cl)cc3)n2-c2ccccc2)cc1	79.8%	46.1%	92.4%	85.8%	70.1%	80.3%	59.7	122%	89.5%
O=C(CCCCCCNC(=O)C(O)(O)C(F)(F)F)Nc1ncc(-c2ccccc2)s1	-1.99% (active)	14.9%	-6.52% (active)	2.92% (active)	-38.1% (active)	-12.9% (active)	17.1	-73.3% (active)	-19.4% (active)
O=C(N/N=C\c1ccc([N+](=O)[O-])cc1)c1ccc2nc(-c3ccc(Br)cc3)[nH]c2c1	8.79% (active)	62.4%	29.7%	-43.8% (active)	5.47% (active)	27.2%	36.8	-50.6% (active)	55%
c1ccc(-c2cn3c(-c4c[nH]c5ccccc45)csc3n2)cc1	57.8%	80.4%	91.3%	60.8%	51%	92%	99.5	83.5%	-1.71% (active)
COC(=O)c1cccc(NC2=CC(=O)C(C)=C(C)C2=O)c1	63.9%	95%	97.4%	104%	93.6%	109%	101	114%	123%
Clc1cccc(/C=N/Nc2nc(N/N=C/c3cccc(Cl)c3)nc(N3CCCCC3)n2)c1	97.8%	82%	104%	96.5%	88.3%	86.3%	95.2	102%	108%
COc1ccc(C2c3[nH]c4ccc(Cl)cc4c3CCN2c2oc(CO)nc2C#N)cc1 (stereo not given)	69.9%	60%	53.5%	22.9%	31.7%	38.1%	64.6	40.5%	53.3%
CC1(C)C=Cc2cc(/C(N)=N/C(N)=N/c3nc4ccccc4s3)ccc2O1	58.3%	5.64% (active)	5.82% (active)	52.3%	91.2%	67%	113	102%	94.2%
O=C(CCl)Nc1ccc(NC(=O)c2cc(Cl)ccc2O)c(Cl)c1	29%	59%	101%	67.1%	-22.6% (active)	88.3%	88	95.2%	127%
Cn1cc(-c2cc3ncnc(Nc4ccc(CC(=O)Nc5nc(C(C)(C)C)cs5)cc4)c3s2)cn1	47.5%	32.9%	93.1%	54.3%	36.9%	46.4%	34.4	65.8%	85%
CCc1cc(OC(=O)N2CCN(CCC(C)(COC(C)(C)C)COC(C)(C)C)CC2)ccc1Nc1cc(-c2ccc(-n3cccn3)cc2)[nH]n1	83.9%	67.1%	91.7%	74.4%	80.7%	81.1%	85.8	80.8%	73.1%
CC(=O)/C(N=Nc1ccc2oc(=O)ccc2c1)=C(\C)O	27.5%	42.6%	26.2%	14.6%	31%	23.6%	37.5	15.2%	2.61% (active)
